Bioassay records as filed in PubChem.
NOD2 RIPK2 PPI: inhibitors of human NOD2-RIPK2 interaction; CHO BLA complementation NOD2-RIPK2, CCF4 ratio; inhibition, % at 4.98 µM; 0.38% of 360,000 active; AID 624267; in the data active means inhibition above about 21%;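 further: 0% = vehicle only and 100% = reference blocker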
ABCB6 inh 2: inhibitors of human ABC transporter ABCB6; K562-ABCB6 porphyrin accumulation, flow cytometry, 1 h; active compounds read low; 0.19% of 360,000 active; Q9NP58; AID 602162; fluorescence ratio to DMSO, % at 10 µM;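 active means fluorescence ratio to DMSO below 75%, the collection mean minus 3 SD; inconclusive means too few cells collected in the well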;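 further: signal is porphyrin accumulated inside mitochondria; 100% equals median channel fluorescence of DMSO control wells; lower ratio means ABCB6 inhibition with less porphyrin fluorescence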
Myeloid diff 2: myeloid differentiation induction; ER-HoxA9 myeloid progenitors, lysozyme-GFP differentiation, flow cytometry; calls only at 10 µM; 1% of 360,000 active;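 active means normalized GFP-positive differentiation at or above the plate's own cutoff, the solvent-only control mean plus 3 SD; inconclusive means no clear call, values can overlap the other calls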;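 further: cells exposed to compound for four days before flow analysis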
TLR4 MyD88 comp: inhibitors of human TLR4-MyD88 binding. O00206+Q99836. HeLa CL3-4 TLR4/MyD88 BLA complementation, FRET ratio. inhibition, % at 8.4 µM. 0.18% of 200,000 active. AID 861; in the data active means inhibition above about 25%;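 further: 0% = vehicle and 100% = reference inhibitor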
TLR9-MyD88 block: inhibitors of human TLR9-MyD88 binding; CHO BLA complementation TLR9-MyD88, CCF4 FRET ratio; inhibition, % at 4.98 µM; 0.21% of 340,000 active;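 active means inhibition above the mean over all tested compounds plus 3 SD, cut at about 21% in these data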;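 further: 0% = DMSO only wells and 100% = clavulanate BLA inhibitor control wells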
Myeloid diff CP1: promotes myeloid progenitor differentiation; shares compounds with Myeloid diff 2; ER-HoxA9 myeloid progenitors, GFP/Mac1 double-positive flow; calls only; 2% of 2,300 active; AID 651706;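 active means share of green or green-and-red cells above 9 and 9% in run 1 or 4 and 3% in run 2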
GFP autofluor: counter-screen for myeloid differentiation promoters: compound fluorescence. 7.4% of 2,300 active. fluorescence response, % (no concentration beside the values). ER-HoxA9 myeloid progenitors, no estrogen, GFP autofluorescence flow cytometry; vehicle wells 0%, positive control 100%. shares compounds with Myeloid diff 2;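 active means over 5% cells positive for green fluorescent reporter, or over 2% positive for both it and APC stain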;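 further: range taken on the double positive population between DMSO and positive control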
The depositor's hits bear a star; i = inactive; ? = inconclusive; · = no result given; + = active, no number. Most compounds without a hit are left out; they make up all but 1.7% or so of the library.

SMILES	NOD2 RIPK2 PPI	ABCB6 inh 2	Myeloid diff 2	TLR4 MyD88 comp	TLR9-MyD88 block	Myeloid diff CP1	GFP autofluor
Cc1nc(C)c(-c2nnc(-c3ccccc3Cl)o2)cc1C(=O)NN	-4	93	i	·	-8	·	·
CS(=O)(=O)c1ccc2nc(NC(=O)CS(=O)(=O)Cc3ccccc3)sc2c1	-4	88	+	-4	8	i	0
Cc1cccc(CNc2ncc(-c3cccc([N+](=O)[O-])c3)n2C)c1	-7	498	i	-1	-3	i	0
O=[N+]([O-])c1ccc(C[n+]2cccc3c4ccccc4ccc32)cc1	1	114	i	9	-2	+	0
COc1ccc(OC)c(/C=C2\NC(=O)NC2=O)c1	3	86	i	·	-7	·	·
CCN1C(=O)c2cccc3c(Cl)ccc(c23)C1=O	-7	99	i	2	2	·	·
CC1=CC(C)(C)N(C(=O)CCl)c2cc(C)ccc21	1	100	i	-7	1	i	0
CCN(CC)c1ccc2cc(C(N)=O)c(=O)oc2c1	-8	94	i	3	-8	·	·
Cc1cc(NCCCN2CCOCC2)n2nc(C)c(-c3ccc(F)cc3)c2n1	1	98	i	4	-4	·	·
COc1cc(CCC(=O)NCCc2ccc(F)cc2)cc(OC)c1OC	-7	100	i	·	0	·	·
CCc1ccc(-c2nc(SCC(=O)N3CCOCC3)n[nH]2)cc1	2	99	+	-20	-25	i	14*
O=c1c(=Nc2ccccc2O)c(=O)c2ccccc12	-1	108	+	-16	-4	i	0
COc1ccc(-c2cc(C(=O)N3CCN(c4ccccc4OC)CC3)no2)cc1OC	-2	98	i	-5	8	i	1
COc1ccc(N/C=C2/CCCCC2=O)cc1	-4	101	i	10	-2	i	1
Cc1ccc(NC(=O)CNc2cccc(Br)c2)cc1S(=O)(=O)N1CCOCC1	-1	97	i	·	0	·	·
Cc1cc(Br)c(OCc2ccc(C(=O)N/N=C/c3ccc[nH]3)cc2)c(Br)c1	2	101	?	·	-4	·	·
COc1ccc(CCC(=O)NCCc2ccc(Cl)cc2)cc1	6	98	i	·	-4	·	·
CCOc1ccccc1C(=O)N[C@H](C(=O)Nc1ccc(OC)c(S(=O)(=O)N2CCOCC2)c1)C(C)C	-7	94	i	1	6	·	·
Cc1ccc(NC(=O)Cn2nnc(C(=O)NCc3cccs3)c2N)cc1F	-3	105	+	·	0	i	0
Cc1ccc(S(=O)(=O)NCc2ccco2)cc1C(N)=O	-12	106	+	-21	-4	i	0
N#CC1=C(N)OC2=C(CC/C2=C\c2ccccc2)C1c1ccccc1 (centres undefined)	6	289	i	13	7	·	·
CCOC(=O)C1CCCN(CCC(=O)Nc2cccc(Cl)c2C)C1 (centres undefined)	3	102	i	·	3	·	·
O=C(/C=C/c1cccc2ccccc12)c1ccncc1	11	97	i	-7	-1	·	·
CCc1cc2c(-c3ccccc3)cc(=O)oc2cc1OC(C)C(=O)O (centres undefined)	-11	101	i	·	-8	·	·
COc1ccc(C(=O)Nc2nccs2)cc1OC	-17	91	+	-1	2	i	0
SMILES	NOD2 RIPK2 PPI	ABCB6 inh 2	Myeloid diff 2	TLR4 MyD88 comp	TLR9-MyD88 block	Myeloid diff CP1	GFP autofluor
CC1CCN(S(=O)(=O)c2ccc(C(C)C)cc2)CC1	12	94	+	11	5	i	41*
COc1ccc(-c2cc(-c3cc(OC)ccc3O)[nH]n2)cc1	3	98	i	14	-5	i	1
COc1ccc(C(=O)Nc2cccc(C(=O)N/N=C/c3ccc(OC)cc3OC)c2)cc1	-1	101	i	·	-2	i	0
Cc1ccc2nc(SCC(=O)NCCCN3CCCC3=O)[nH]c2c1	-10	97	i	·	-4	·	·
CC(=O)C(/C=N/c1ncc(C(F)(F)F)cc1Cl)=C(\C)O	4	102	i	-1	-8	·	·
N#CC(C#N)=C1C=C2C=C(N3CCCCC3)CCC2CC1 (centres undefined)	·	·	·	-6	·	·	·
COC(=O)c1ccccc1NC(=O)Oc1ccc(F)cc1	-5	104	i	-1	6	i	0
Cc1cccc(NC(=S)NCc2ccc3c(c2)OCO3)c1C	3	100	i	-2	-1	·	·
CCc1nc2c(OCc3ccc(OC(F)F)cc3)cccn2c1N(C)C(=O)c1cccs1	11	94	i	·	·	·	·
Cn1c(C(=O)N2CCCC(C(=O)NCc3cccs3)C2)cc2sccc21 (centres undefined)	7	105	+	0	-12	i	0
O=S(=O)(Nc1nc2ccccc2nc1NCCO)c1cccc(Cl)c1	5	425	i	-19	-4	i	0
O=C(NCCN1CCOCC1)c1cc(-c2ccc(F)cc2)nc2ccccc12	-12	90	i	·	-6	·	·
COc1cccc(NC(=O)N2CCCC2C(=O)NCc2ccc(Cl)cc2)c1 (centres undefined)	-32	101	i	·	5	i	0
O=C(CNS(=O)(=O)c1ccc(Br)s1)N1CCCC1	-4	94	i	3	-1	·	·
C=CC[C@H](CC(=O)N(CCO)Cc1ccccc1)C(=O)N[C@@H](COC(=O)[C@@H](CC=C)Cc1ccc(F)cc1)Cc1c[nH]c2ccccc12	-4	97	i	·	-2	i	0
CCN(Cc1nc2ccccc2c(=O)[nH]1)Cc1nc2cc(OC)c(OC)cc2c(=O)[nH]1	6	98	i	-4	-2	·	·
O=C1NC(Cc2ccc(O)cc2)c2nc3cc(Cl)ccc3c(=O)n2-c2cc3ccccc3cc21 (centres undefined)	6	96	i	·	-4	·	·
CCCOCCc1nnc(N)s1	-4	98	i	·	-11	·	·
COc1cc(/C=C2\CC/C(=C\c3cc(OC)c(OC)c(OC)c3)C2=O)cc(OC)c1OC	2	108	+	-4	-2	i	0
Cc1cc(NC(=O)c2noc3c2CCCC3)n(-c2ccccc2)n1	-4	107	+	-3	5	i	0
CCOc1ncccc1C(=O)OCC(=O)Nc1cccc(S(N)(=O)=O)c1	3	100	i	-1	1	·	·
